In PubChem BioAssay AID1159580 (chemical genetic matrix, 2015):
“And” between values parts separate entries of the source, which are not always exact repeats. Equal values may be shown once. Out of some 5,500 compounds screened, about 2,000 (36%) were called active. Inconclusive results (about 18%) are left out. The list shows a part of the results. Values without a mark were called inactive. No stated cut-off is given here; in the data, active means normalized growth mostly below about 0.91 (no sharp cut-off); inconclusive means no clear call, values can overlap the other calls; inactive means mostly above about 0.92.

Experiment: chemical genetic growth profiling, strain panel (AID 1159580);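 further: tested at 20 µM; growth read once vehicle control cultures reached saturation at 30 °C; 1 = growth at the plate median or of vehicle wells; lower values mean less growth of the strain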
Details: S. cerevisiae deletion strains, growth OD
[1] = locus YAL013W, strain DEP1, active compounds read low
[2] = locus YDL101C, strain DUN1, active compounds read low
[3] = locus YHR030C, strain SLT2, active compounds read low
[4] = locus YMR263W, strain SAP30, active compounds read low
[5] = locus YNL128W, strain TEP1, active compounds read low
[6] = locus YNL153C, strain GIM3, active compounds read low
[7] = locus YNL322C, strain KRE1, active compounds read low
[8] = locus YPL241C, strain CIN2, active compounds read low
[9] = locus YAL040C, strain CLN3, active compounds read low
[10] = locus YCL061C, strain MRC1 (second series), active compounds read low
[11] = locus YDR363W, strain ESC2, active compounds read low
[12] = locus YER002W, strain NOP16, active compounds read low
[13] = locus YGR229C, strain SMI1, active compounds read low
[14] = locus YNL175C, strain NOP13, active compounds read low
[15] = locus YNL197C, strain WHI3, active compounds read low
[16] = locus YNL224C, strain SQS1, active compounds read low
[17] = locus YOR083W, strain WHI5 (second series), active compounds read low

Compound `Cc1noc(C)c1-c1nc(-c2cc(C(F)(F)F)cc(C(F)(F)F)c2)no1` has a normalized growth [1] of 1.02, a normalized growth (locus YBR229C, strain ROT2, active compounds read low) of 1.01 and a normalized growth (locus YCL061C, strain MRC1, active compounds read low) of 0.992. It also gave a normalized growth [2] of 1.02, a normalized growth (locus YDL134C, strain PPH21, active compounds read low) of 1.01 and a normalized growth (locus YDR150W, strain NUM1, active compounds read low) of 0.983. The normalized growth (locus YEL061C, strain CIN8, active compounds read low) was 1.01, the normalized growth (locus YGR078C, strain PAC10, active compounds read low) was 1.01 and the normalized growth [3] was 1.03. For the same compound, the normalized growth (locus YHR087W, strain rtc3, active compounds read low) was 1, the normalized growth (locus YJL187C, strain SWE1, active compounds read low) was 1 and the normalized growth (locus YJR043C, strain POL32, active compounds read low) was 1. For the same compound, the normalized growth (locus YJR075W, strain HOC1, active compounds read low) was 0.999, the normalized growth (locus YLR039C, strain RIC1, active compounds read low) was 1.06 and the normalized growth (locus YLR058C, strain SHM2 (second series), active compounds read low) was 0.993. It also gave a normalized growth (locus YLR085C, strain ARP6, active compounds read low) of 1.03, a normalized growth (locus YLR262C, strain YPT6, active compounds read low) of 1.03 and a normalized growth (locus YML094W, strain GIM5, active compounds read low) of 1.07. The normalized growth (locus YMR219W, strain ESC1, active compounds read low) was 0.998, the normalized growth [4] was 0.981 and the normalized growth (locus YMR307W, strain GAS1, active compounds read low) was 0.99. For the same compound, the normalized growth [5] was 1.02, the normalized growth [6] was 1 and the normalized growth (locus YNL298W, strain CLA4 (second series), active compounds read low) was 1. The normalized growth [7] was 1.01, the normalized growth (locus YNR030W, strain Alg12, active compounds read low) was 1.03 and the normalized growth (locus YPL055C, strain LGE1, active compounds read low) was 1.05. It also gave a normalized growth [8] of 1.01 and a normalized growth (locus YPR135W, strain CTF4, active compounds read low) of 1.07.

Work on `Fc1cccc(Cl)c1CSc1n[nH]c(-c2cc(C(F)(F)F)cc(C(F)(F)F)c2)n1` yielded a normalized growth (locus YAR019C, strain CDC15, active compounds read low) of 0.973, a normalized growth (locus YBL105C, strain PKC1, active compounds read low) of 0.981 and a normalized growth (locus YBR135W, strain CKS1, active compounds read low) of 0.981. The normalized growth (locus YBR136W, strain MEC1, active compounds read low) was 0.982, the normalized growth (locus YBR160W, strain CDC28, active compounds read low) was 0.977 and the normalized growth (locus YDL017W, strain CDC7, active compounds read low) was 0.987. The normalized growth (locus YDL028C, strain MPS1, active compounds read low) was 0.961, the normalized growth [2] was 0.986 and the normalized growth (locus YDL108W, strain KIN28, active compounds read low) was 0.97. The normalized growth (locus YDL132W, strain cdc53, active compounds read low) was 0.975, the normalized growth (locus YDL214C, strain PRR2, active compounds read low) was 0.916 and the normalized growth (locus YDR052C, strain DBF4, active compounds read low) was 0.994. For the same compound, the normalized growth (locus YDR054C, strain cdc34, active compounds read low) was 0.973, the normalized growth (locus YDR226W, strain ADK1, active compounds read low) was 0.971 and the normalized growth (locus YDR477W, strain SNF1, active compounds read low) was 0.891. It also gave a normalized growth (locus YER123W, strain YCK3, active compounds read low) of 0.918, a normalized growth (locus YER133W, strain GLC7, active compounds read low) of 0.939 and a normalized growth (locus YFL009W, strain cdc4, active compounds read low) of 0.961. For the same compound, the normalized growth (locus YFL029C, strain CAK1, active compounds read low) was 0.973, the normalized growth (locus YFR003C, strain YPI1, active compounds read low) was 0.977 and the normalized growth (locus YFR019W, strain FAB1, active compounds read low) was 0.913. For the same compound, the normalized growth (locus YFR028C, strain CDC14, active compounds read low) was 0.973, the normalized growth (locus YGR040W, strain KSS1, active compounds read low) was 0.898 and the normalized growth (locus YGR052W, strain FMP48, active compounds read low) was 0.925. The normalized growth (locus YGR092W, strain DBF2, active compounds read low) was 0.914, the normalized growth [3] was 0.372 (active) and the normalized growth (locus YHR079C, strain IRE1, active compounds read low) was 0.836. It also gave a normalized growth (locus YHR082C, strain KSP1, active compounds read low) of 0.871, a normalized growth (locus YHR205W, strain SCH9, active compounds read low) of 0.821 and a normalized growth (locus YIL147C, strain SLN1, active compounds read low) of 0.98. It also gave a normalized growth (locus YJL095W, strain BCK1, active compounds read low) of 0.79, a normalized growth (locus YJL128C, strain PBS2, active compounds read low) of 0.957 and a normalized growth (locus YJL157C, strain FAR1, active compounds read low) of 0.926. For the same compound, the normalized growth (locus YJR016C, strain ILV3, active compounds read low) was 0.981, the normalized growth (locus YJR066W, strain TOR1 (second series), active compounds read low) was 0.918 and the normalized growth (locus YJR066W, strain TOR1, active compounds read low) was 0.873. The normalized growth (locus YKL048C, strain ELM1, active compounds read low) was 0.974, the normalized growth (locus YKL067W, strain YNK1, active compounds read low) was 0.916 and the normalized growth (locus YKL101W, strain HSL1, active compounds read low) was 0.889. The normalized growth (locus YKL193C, strain SDS22, active compounds read low) was 0.975, the normalized growth (locus YKL203C, strain TOR2, active compounds read low) was 1.01 and the normalized growth (locus YLR113W, strain HOG1, active compounds read low) was 0.773 (active). For the same compound, the normalized growth (locus YLR133W, strain CKI1, active compounds read low) was 0.902, the normalized growth (locus YLR403W, strain SFP1, active compounds read low) was 0.926 and the normalized growth (locus YML070W, strain DAK1, active compounds read low) was 0.907. It also gave a normalized growth (locus YMR001C, strain CDC5, active compounds read low) of 0.97, a normalized growth (locus YMR205C, strain PFK2 (second series), active compounds read low) of 0.937 and a normalized growth (locus YMR277W, strain FCP1, active compounds read low) of 0.959. For the same compound, the normalized growth (locus YNL006W, strain LST8, active compounds read low) was 0.983, the normalized growth (locus YNL020C, strain ARK1, active compounds read low) was 0.905 and the normalized growth (locus YNL161W, strain CBK1, active compounds read low) was 0.976. The normalized growth (locus YNL183C, strain NPR1, active compounds read low) was 0.933, the normalized growth (locus YNL207W, strain RIO2, active compounds read low) was 0.978 and the normalized growth (locus YNL222W, strain SSU72, active compounds read low) was 0.965. The normalized growth (locus YNL307C, strain MCK1 (second series), active compounds read low) was 0.744, the normalized growth (locus YOL078W, strain AVO1, active compounds read low) was 0.976 and the normalized growth (locus YOL136C, strain PFK27, active compounds read low) was 0.878. It also gave a normalized growth (locus YOR061W, strain CKA2, active compounds read low) of 0.911, a normalized growth (locus YOR119C, strain RIO1, active compounds read low) of 0.943 and a normalized growth (locus YOR231W, strain MKK1, active compounds read low) of 0.846. For the same compound, the normalized growth (locus YOR329C, strain SCD5, active compounds read low) was 0.983, the normalized growth (locus YPL031C, strain PHO85, active compounds read low) was 0.896 and the normalized growth (locus YPL153C, strain RAD53, active compounds read low) was 0.894. For the same compound, the normalized growth (locus YPL204W, strain HRR25, active compounds read low) was 0.868, the normalized growth (locus YPL209C, strain IPL1, active compounds read low) was 0.979 and the normalized growth (locus YPL256C, strain CLN2, active compounds read low) was 0.811 (active). It also gave a normalized growth (locus YPR025C, strain CCL1, active compounds read low) of 0.981, a normalized growth (locus YPR106W, strain ISR1, active compounds read low) of 0.97 and a normalized growth (locus YPR111W, strain DBF20, active compounds read low) of 0.945. It also gave a normalized growth (strain NNK1, active compounds read low) of 0.96 and a normalized growth (strain TSCII, active compounds read low) of 0.972.

With `NN=C(N)N` the normalized growth [1] was 1.03 and 1.01, the normalized growth [9] was 0.987 and 0.992 and the normalized growth [10] was 1. The normalized growth [11] was 1.03, the normalized growth [12] was 1.03 and 0.995 and the normalized growth [13] was 1.03. The normalized growth [4] was 1.01, the normalized growth [6] was 1.01 and the normalized growth [14] was 1.02 and 1.01. For the same compound, the normalized growth [15] was 1.01, the normalized growth [16] was 0.993 and 1.03 and the normalized growth [17] was 1.02 and 1.01. For the same compound, the normalized growth [8] was 1.01.

Compound `CCN(CC)c1ncnc2c1ncn2[C@@H]1O[C@H](COP(=O)(O)OP(=O)(O)C(Br)(Br)P(=O)(O)O)[C@@H](O)[C@H]1O` has a normalized growth [9] of 1.05, a normalized growth [10] of 1 and a normalized growth [11] of 0.937. For the same compound, the normalized growth [12] was 1, the normalized growth [13] was 0.992 and the normalized growth [4] was 0.991. It also gave a normalized growth [5] of 1, a normalized growth [14] of 0.992 and a normalized growth [15] of 0.977. It also gave a normalized growth [16] of 0.971, a normalized growth [7] of 0.995 and a normalized growth [17] of 0.979. For the same compound, the normalized growth [8] was 1.01.
